Results reported in PubChem BioAssay (Tox21).
Where “and” joins values, the source holds several entries; their conditions need not be identical. Equal values may be shown once. Inconclusive results are not listed. Entries that show only a call come without a potency. The source holds several records for some structures; these can differ, active in one and inactive in another. Calls of active or inactive are those of the source. Unless noted, calls come from the whole dose curve; as a rule, active = well fitted curve in the direction sought with a large enough effect in the repeat runs; inconclusive = weak or mixed curves; inactive = no such curve, though single readings can be large; an effect the other way counts as inactive or inconclusive.

How the values were obtained:
[1] = Human pregnane X receptor (PXR) small molecule agonists, qHTS cell viability counter screen (AID 1346977); note: nearly all actives have a fitted effect of over 50% in size; note: potency is the fitted concentration of half-maximal effect
Method in brief: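 PXR-Luc HepG2 cells in medium with 5% charcoal-stripped FBS were pre-incubated 5hr, then exposed to compounds for 24hr at 37C. Viability was read in the same wells by CellTiter-Fluor fluorescence, reagent added after 23hr with a 1hr incubation.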

[2] = Caspase-3/7 induction in HepG2 cells by small molecules, qHTS assay (AID 1346978); note: nearly all actives have a fitted effect of over 15% in size; note: potency is the fitted concentration of half-maximal effect
Method in brief: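 Caspase-3/7 induction was measured by Caspase-Glo 3/7 luminescence (30 min, room temperature) after a 17 hr compound exposure of wild-type HepG2 cells seeded at 2,000 per well and pre-incubated 5 hr.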

[3] = Caspase-3/7 induction in CHO-K1 cells by small molecules, qHTS cell viability counter screen (AID 1346979); note: nearly all actives have a fitted effect of over 35% in size; note: potency is the fitted concentration of half-maximal effect
Method in brief: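 Wild-type CHO-K1 cells were seeded at 1,500 per well, rested 5hr at 37 C, then exposed to compounds in DMSO. After 16hr, CellTiter-Fluor reagent was added and fluorescence read 1hr later as the viability measure.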

[4] = Caspase-3/7 induction in CHO-K1 cells by small molecules, qHTS assay (AID 1346980); note: nearly all actives have a fitted effect of over 15% in size; note: potency is the fitted concentration of half-maximal effect
Method in brief: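 Luminescent Caspase-Glo 3/7 read (30min, room temperature) quantified apoptosis induction. Cells were wild-type CHO-K1, treated with compound for 17hr at 37 C and 5% CO2.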

[5] = Caspase-3/7 induction in HepG2 cells by small molecules, qHTS cell viability counter screen (AID 1346981); note: nearly all actives have a fitted effect of over 30% in size; note: potency is the fitted concentration of half-maximal effect
Method in brief: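 Multiplexed with the caspase-3/7 assay: HepG2 cells, 16 hr compound treatment, CellTiter-Fluor viability detection by fluorescence.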

[6] = target: Nuclear receptor subfamily 1 group I member 2 (Homo sapiens) (UniProt O75469); test: Human pregnane X receptor (PXR) small molecule agonists, qHTS assay (AID 1346982); note: nearly all actives have a fitted effect of over 35% in size; note: potency is the fitted concentration of half-maximal effect
Nuclear receptor subfamily 1 group I member 2 (Homo sapiens), sequence (O75469 whole entry, looked up): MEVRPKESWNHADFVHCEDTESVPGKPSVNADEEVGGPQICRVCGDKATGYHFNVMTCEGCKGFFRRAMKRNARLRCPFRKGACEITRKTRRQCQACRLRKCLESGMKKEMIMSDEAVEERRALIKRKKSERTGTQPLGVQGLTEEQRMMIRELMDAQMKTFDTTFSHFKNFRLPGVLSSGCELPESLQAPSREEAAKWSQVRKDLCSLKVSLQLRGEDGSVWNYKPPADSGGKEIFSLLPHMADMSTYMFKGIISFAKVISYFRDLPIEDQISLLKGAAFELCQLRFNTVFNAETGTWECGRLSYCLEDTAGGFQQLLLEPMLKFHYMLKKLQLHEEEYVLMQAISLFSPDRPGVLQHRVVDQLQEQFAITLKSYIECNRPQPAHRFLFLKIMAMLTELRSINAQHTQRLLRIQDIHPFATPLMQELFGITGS
Method in brief: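 We seeded PXR-Luc HepG2 cells in assay medium containing 5% charcoal-stripped FBS, added compounds 5 hr later, incubated 24 hr, and read luminescence with ONE-Glo reagent.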

[7] = target: Acetylcholinesterase (Homo sapiens) (UniProt P22303); test: Acetylcholinesterase (AChE) small molecule antagonists: enzyme-based qHTS assay (AID 1347397; calls by dose curve; note: nearly all actives have a fitted effect of over 55% in size; note: potency is the fitted concentration of half-maximal effect); conditions: Potency: AChE enzyme activity inhibition
Acetylcholinesterase (Homo sapiens), sequence (P22303 whole entry, looked up): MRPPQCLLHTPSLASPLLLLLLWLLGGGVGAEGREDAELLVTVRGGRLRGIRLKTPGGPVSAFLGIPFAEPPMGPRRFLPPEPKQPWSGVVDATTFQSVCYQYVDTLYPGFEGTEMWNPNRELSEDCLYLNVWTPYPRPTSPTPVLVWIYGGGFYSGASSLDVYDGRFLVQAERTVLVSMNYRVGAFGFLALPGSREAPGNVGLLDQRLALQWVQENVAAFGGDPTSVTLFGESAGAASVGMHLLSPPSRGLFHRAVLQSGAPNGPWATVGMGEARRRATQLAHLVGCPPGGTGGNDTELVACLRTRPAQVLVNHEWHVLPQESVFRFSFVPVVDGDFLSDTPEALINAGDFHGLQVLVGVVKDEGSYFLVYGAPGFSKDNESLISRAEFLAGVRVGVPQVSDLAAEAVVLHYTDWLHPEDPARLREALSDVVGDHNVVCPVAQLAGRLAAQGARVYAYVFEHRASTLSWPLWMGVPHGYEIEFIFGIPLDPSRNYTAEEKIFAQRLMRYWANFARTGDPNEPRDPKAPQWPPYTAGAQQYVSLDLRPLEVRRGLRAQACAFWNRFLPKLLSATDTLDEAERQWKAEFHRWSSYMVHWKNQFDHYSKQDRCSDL
Method in brief: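 Absorbance-based detection of thiocholine with DTNB served as the read-out. Recombinant human AChE was exposed to compound for 30 min at RT before a 10 min RT incubation with acetylthiocholine.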

[8] = target: Nuclear receptor subfamily 1 group I member 2 (Rattus norvegicus) (UniProt Q9R1A7); test: Rat pregnane X receptor (rPXR) activation by small molecules, qHTS assay (AID 1346983); conditions: rPXR luciferase reporter cells, One-Glo luminescence, 24 h; stronger effect = higher value; note: nearly all actives have a fitted effect of over 20% in size
Nuclear receptor subfamily 1 group I member 2 (Rattus norvegicus), sequence (Q9R1A7 whole entry, looked up): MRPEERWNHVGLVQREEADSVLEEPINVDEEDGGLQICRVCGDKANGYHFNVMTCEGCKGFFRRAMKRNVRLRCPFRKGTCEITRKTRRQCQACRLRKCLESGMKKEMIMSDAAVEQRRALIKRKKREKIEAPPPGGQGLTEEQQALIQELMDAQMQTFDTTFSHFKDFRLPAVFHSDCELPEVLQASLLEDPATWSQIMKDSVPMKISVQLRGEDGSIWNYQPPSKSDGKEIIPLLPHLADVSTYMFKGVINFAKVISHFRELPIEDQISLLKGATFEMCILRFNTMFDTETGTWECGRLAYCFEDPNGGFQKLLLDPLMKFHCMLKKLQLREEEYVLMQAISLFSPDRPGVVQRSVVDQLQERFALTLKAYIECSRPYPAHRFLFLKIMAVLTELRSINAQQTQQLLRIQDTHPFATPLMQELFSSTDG
Method in brief: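 Luminescent readout (One-Glo luciferase, 30 min room temperature) followed 24 hr compound treatment at 37 C of rPXR cells plated 2,000 per well and preincubated 5hr; qHTS format with compounds delivered in DMSO.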

[9] = target: Nuclear receptor subfamily 1 group I member 2 (Homo sapiens) (UniProt O75469); test: CYP3A4 induction through human pregnane X receptor (PXR) by small molecules, qHTS assay (AID 1346984); note: nearly all actives have a fitted effect of over 40% in size
Method in brief: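 qHTS, concentration-response format: HepG2 DPX-2 line, PXR/CYP3A4-luc. Exposure 24 h, 37C. Substrate Luciferin-IPA 3uM final, 3 h. Detection One-Glo, 30 min RT.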

[10] = target: Nuclear receptor subfamily 1 group I member 2 (Homo sapiens) (UniProt O75469); test: Human pregnane X receptor (PXR) activation by small molecules, qHTS assay (AID 1346985); note: nearly all actives have a fitted effect of over 40% in size; note: potency is the fitted concentration of half-maximal effect
Method in brief: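 DPX-2 cells (HepG2 co-transfected with a PXR response element and a CYP3A4-promoter luciferase construct) were seeded at 2,000 per well, rested 5 hr at 37C, then exposed to DMSO-dissolved compounds for 24 hr. Activation was read as luciferase luminescence.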

SMILES	Potency [1]	Potency [2]	Potency [3]	Potency [4]	Potency [5]	Potency [6]	Potency [7]	max activation [8]	outcome [9]	Potency [10]
CCCCCCn1cc[n+](C)c1	13.9 µM (active)	inactive	inactive	inactive	inactive	inactive and 12.4 µM (active) and 7.57 µM (active)				
CC[n+]1ccccc1	inactive and 6.06 µM (active)	inactive	inactive and 763 nM (active)	inactive	inactive and 19.2 µM (active)	inactive and 1.21 µM (active)	inactive			
CCCCCCCCCCCCCC[P+](CCCCCC)(CCCCCC)CCCCCC	3.87 µM (active) and 6.16 µM (active) and 1.72 µM (active)	inactive	4.35 µM (active) and 6.16 µM (active) and 2.73 µM (active)	inactive and 13.8 µM (active)	13.7 µM (active) and 19.5 µM (active) and inactive	2.74 µM (active) and 3.89 µM (active) and 3.43 µM (active)	20.1 µM (active) and 25.4 µM (active) and inactive			
CCCC[N+]1(C)CCCCC1	inactive	inactive	inactive	inactive	inactive	inactive	inactive			
CCCCCCCCCCn1cc[n+](C)c1	2.76 µM (active)	inactive		inactive	inactive					
C[N+](C)(C)Cc1ccccc1	inactive	inactive	inactive	inactive	inactive	inactive	inactive			
COCC(=O)N(c1c(C)cccc1C)C(C)C(=O)OC (stereo unspecified)	inactive	inactive	inactive	inactive	inactive	inactive	inactive	0.174% (inactive)		
CCn1cc[n+](C)c1C	inactive	inactive	inactive	inactive	inactive	inactive	inactive			
CCCCCCCCCCCC(=O)O	inactive	inactive	inactive	inactive	inactive	inactive	inactive			
Oc1cccc2cccnc12		54.8 µM (active) and inactive and 10.6 µM (active)		inactive	inactive			-0.611% (inactive)		
CCOP(=S)(OCC)Oc1ccc2c(C)c(Cl)c(=O)oc2c1	inactive	inactive	inactive	inactive	inactive	27.6 µM (active) and 19.3 µM (active) and 23.7 µM (active)	40.4 µM (active) and 71 µM (active) and inactive	9.05% (inactive)	inactive	14.1 µM (active)
O=C(O)c1nc(Cl)ccc1Cl	inactive	inactive	inactive	inactive	inactive	inactive	inactive			
CC[N+](CC)(CC)CC	inactive	inactive	inactive	inactive	inactive			-1.28% (inactive)		
CNC	inactive	inactive	inactive	inactive	inactive	inactive	inactive			
C=CCOC(Cn1ccnc1)c1ccc(Cl)cc1Cl (stereo unspecified)	48.6 µM (active)	inactive	48.7 µM (active) and 38.6 µM (active)	inactive	inactive	48.7 µM (active) and 15.4 µM (active) and 11.9 µM (active)	inactive		inactive	
O=C(O)CCl	inactive	inactive	inactive	inactive	inactive	inactive	inactive			
Nc1ccc(-c2ccc(N)c(Cl)c2)cc1Cl	3.98 µM (active) and 54.5 µM (active)	13.8 µM (active)	68.9 µM (active) and 1.43 µM (active) and 48.6 µM (active)	inactive	9.04 µM (active) and 54.5 µM (active)	30.8 µM (active) and 9.69 µM (active)	inactive			

SMILES	Potency [1]	Potency [2]	Potency [3]	Potency [4]	Potency [5]	Potency [6]	Potency [7]	max activation [8]	outcome [9]	Potency [10]
CC(Cl)(Cl)C(=O)O	inactive	inactive	inactive	inactive	inactive	inactive and 61.3 µM (active)	inactive			
CC[N+]1(C)CCCC1	inactive	inactive	inactive	inactive	inactive	inactive	inactive			
Cc1cc(Cl)ccc1OCC(=O)O	inactive	inactive	inactive	inactive	inactive	inactive	inactive			
O=C(O)COc1ccc(Cl)cc1Cl	inactive	inactive	inactive	inactive	inactive	inactive	inactive			
CCCCCCCCCCCCOS(=O)(=O)O	inactive	inactive	inactive	inactive	inactive	inactive	inactive		inactive	inactive
Nc1ccc(Cl)cc1	inactive	inactive	inactive	inactive	inactive	inactive and 62.2 µM (active)	inactive			
CCCCCCCCCCCCCCCCn1cc[n+](C)c1		inactive		inactive		7.86 µM (active) and inactive and 6.13 µM (active)				
CCCn1cc[n+](C)c1	inactive	inactive	inactive	inactive	inactive	inactive	inactive			
O=[N+]([O-])c1ccccc1O	inactive	inactive	inactive	inactive	inactive	inactive	inactive			
CCC[N+]1(C)CCCCC1	inactive	inactive	inactive	inactive	inactive	inactive	inactive			
CCCCCC[n+]1ccccc1		inactive	inactive	inactive	inactive	11 µM (active) and inactive				
Nc1ccc(-c2ccc(N)cc2)cc1	inactive	inactive	inactive	inactive	inactive	30.3 µM (active) and 1.08 µM (active) and 34.4 µM (active)	inactive			
CCCCCCCCCCCCn1cc[n+](C)c1		43.6 µM (active) and inactive		inactive	24.5 µM (active) and inactive					
Cc1cc(-c2ccc(N)c(C)c2)ccc1N	inactive	inactive	inactive	inactive	inactive	53.7 µM (active) and 61.8 µM (active)	inactive			
O=c1nc(O)n(Cl)c(=O)n1Cl	inactive	inactive	inactive	inactive	inactive	inactive	inactive			
CCC(=O)C(CC(C)N(C)C)(c1ccccc1)c1ccccc1 (stereo unspecified)	27.4 µM (active)	inactive	inactive	inactive		8.67 µM (active) and 60.7 µM (active)	inactive			
O=P1(N(CCCl)CCCl)NCCCO1 (stereo unspecified)	inactive	inactive	inactive	inactive	inactive	inactive	inactive			
